Experimental data from the supplement of paper PMC10338343.
± gives the standard deviation.

system: MILI (PIWIL2) piRISC loaded with piRNA #1 (26 nt); experiment: pre-steady-state target cleavage rate (min^-1); guide: piRNA #1 5'p-UGAGGUAGUAGGUUGUAUAGUAUCCA; MIWI and MILI are mouse PIWI proteins and EfPiwi is from a freshwater sponge; tags in brackets are library labels; higher = faster piRNA-guided slicing of the target; details: auxiliary factor: 500 nM mouse GTSF1
Method in brief: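 A transcribed, DNA-blocked target RNA library […] was incubated at 33 °C for 0–8 or 0–960 min with 1 nM active affinity-purified piRISC carrying one synthetic guide, in HEPES–potassium acetate buffer with or without 500 nM GTSF1 partner protein. Uncleaved targets were then sequenced and normalised to depth and to weakly complementary targets. Data from three trials were pooled, with k3 capped at 0.0001 min^-1, and a burst-and-steady-state fit yielded the pre-steady-state cleavage rate.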
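Also: 1 nM active piRISC with 0.1 nM target library at 33 °C single turnover.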

| Sequence | pre-steady-state target cleavage rate |
| --- | --- |
| GGAGACCUUACUAUAGUACCUACUACCUCA | 0.119 ± 0.0098 |
| GGAGACCUAUGAUAACAUCCUACUUCCUCA | 0.00421 ± 0.0027 |
| GGAGACCUAACUAUACAACCUACUACCGCA | 0.197 ± 0.038 |
| GGAGACCUUUCUAUAGAACCUACUACCUCA | 0.0818 ± 0.011 |
| GGAGACCUAUCUAUACAACCUACUCCCUCA | 0.0608 ± 0.0097 |
| GGAGACCUAUGUAUACAUCCUAGUACCUCA | 0.015 ± 0.0049 |
| GGAGACCUAUGAAUACAACCUACUGCCUCA | 0.0052 ± 0.0029 |
| GGAGACCUAUGUUUACAACCUACUACCUGA | 0.00584 ± 0.0023 |
| GGAGACCUUACUAUACAUCCUACUUCCUCA | 0.183 ± 0.031 |
| GGAGACCUAUGAUUACAAGCUACUACGUCA | 0.00819 ± 0.0037 |
| GGAGACCUAUGAAUAGAACCUACUACCUCA | 0.00534 ± 0.0016 |
| GGAGUGGAUAGUAAACAACCUACUACCUCA | 0.0879 ± 0.0084 |
| GGAGACCAUACUAAACAUCCUACUACCUCA | 0.272 ± 0.022 |
| GGAGACCUAUGUAUACAACCUACAACCUGA | 0.0031 ± 0.0024 |
| GGAGUGGAUUCUAUACAACCUACUACCACA | 0.121 ± 0.011 |
| GGAGACCUAUCUAUACAACCAACUACGUCA | 0.00385 ± 0.0021 |
| GGAGACCUAUGUAUACAACGUAGUACCUCA | 0.0032 ± 0.0023 |
| GGAGACCAUACUAAACAACGUACUACCUCA | 0.0192 ± 0.003 |
| GGAGACCUAACUAAACAACCUACUACGUCA | 0.0404 ± 0.019 |
| GGAGACCUAUGUAUACAACCUACUACCCA | 0.0226 ± 0.0055 |

| Sequence | pre-steady-state target cleavage rate |
| --- | --- |
| GGAGACCUAUGAUUACAACCUACUACCUCCA | 0.00682 ± 0.0026 |
| GGAGACCUAUGUUUACUACCUACUACCUCA | 0.00553 ± 0.0021 |
| GGAGACCUAUGUAUACAAGCUACAACCUCA | 0.0946 ± 0.011 |
| GGAGACCUAUGUCUACAACCUACUACCUCA | 0.0245 ± 0.004 |
| GGAGACCUAUGAAACAACCUACUACCUCA | 0.00673 ± 0.0031 |
| GGAGACCUAUGUAUACAAGCUAGUACCUCA | 0.0538 ± 0.0098 |
| GGAGACCUAACUAUACAACCUACUACCUGCA | 0.149 ± 0.034 |
| GGAGACCUAUCUAUACGACCUACUACCUCA | 0.0198 ± 0.0044 |
| GGAGAGGAUACUAUUCUACCUACUACCUCA | 0.179 ± 0.013 |
| GGAGACCUAUGUAUACAACCUAACUACCUCA | 0.00595 ± 0.0023 |
| GGAGACCAUACUAUUGUACCUACUACCUCA | 0.0647 ± 0.009 |
| GGAGACCUAUCUAUACAACCUACUACCAUCA | 0.123 ± 0.016 |
| GGAGACCUAUGAAUACAACGUACUACCUCA | 0.00541 ± 0.0019 |
| GGAGACCAUAGUAUACAACCUACUAGCUCA | 0.0143 ± 0.0053 |
| GGAGACCUAUGAUUACAACCUACUAUCCUCA | 0.00664 ± 0.0027 |
| GGAGACCUAUCUAUACAACCUACUACGACA | 0.0627 ± 0.01 |
| GGAGACCAUACUAUCCAACCUACUACCUCA | 0.178 ± 0.017 |
| GGAGACCUAACUAUUCAUCCUACUACCUCA | 0.322 ± 0.043 |
| GGAGACCUAUGAAUACAACGUACUACCACA | 0.00353 ± 0.0029 |
| GGAGACCUAUCUAUACAACCAACUACCACA | 0.00574 ± 0.0023 |
